This is a sample that favours compounds with a hit; in the whole collection about 3.8% have one here.
Yeast superoxide: lowers age-related superoxide in aged yeast cells; S. cerevisiae aged cells, superoxide DHE fluorescence; hits give low values; AID 2690; actives 0.18% (n = 330,000); superoxide response (% of plate mean), % at 10 µM;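 active = superoxide response under a set limit, about three screen SD below normal, cut at about 65% in these data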;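 note: yeast aged for seven days with compound at 30 °C before DHE staining; 100% = average MFI of all compound-treated wells on the plate with controls excluded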
TIM10 inh: TIM10 yeast growth inhibition; S. cerevisiae TIM10 strain growth, BacTiter-Glo luminescence, 24 h; inhibition, % at 10 µM; actives 1.4% (n = 330,000); AID 463195;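 active = inhibition of 40% or more at the single tested concentration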;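 note: wild-type TIM10 isogenic control strain grown at permissive 25 °C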
tim23-1 inh: tim23-1 yeast growth inhibition | actives 1.3% (n = 330,000) | AID 463212 | inhibition, % at 20 µM | S. cerevisiae tim23-1 growth, BacTiter-Glo luminescence, 24 h;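 active = growth inhibition of the mutant yeast at or above 50%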;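 note: temperature-sensitive mutant grown at 25 °C; plate controls were DMSO-treated mutant yeast for no effect and medium wells lacking yeast for full effect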
tim10-1 inh: growth inhibitors of tim10-1 mutant yeast; S. cerevisiae tim10-1 ts strain growth, BacTiter-Glo, 24 h; inhibition, % at 20 µM; actives 2.2% (n = 330,000); AID 463190;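 active = inhibition of at least 40%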;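 note: mutant grown at 25 °C; 0% = DMSO wells with yeast and 100% = wells holding no yeast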
NLRP3 yeast inh: blocks the NALP3 inflammasome reconstituted in yeast. Yeast reconstituted NLRP3/ASC/caspase-1, beta-gal luminescence, 24 h. inhibition, % at 10 µM. actives 0.39% (n = 330,000). AID 2825;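 active = inhibition of 50% or more; inactive = inhibition below 50%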;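 note: plate controls were induced DMSO wells for no effect and uninduced yeast grown without galactose for full effect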
tim23-1 conf: confirmation of tim23-1 mutant yeast growth inhibitors. shares compounds with tim23-1 inh. S. cerevisiae tim23-1 growth, BacTiter-Glo luminescence, 24 h. inhibition, % at 20 µM. actives 83% (n = 4,400). AID 463218;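 active = inhibition above about 39% in either of two replicate wells at 20 µM, limit read from the data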;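 note: temperature-sensitive tim23-1 mutant grown at 25 °C; 0% = DMSO wells with yeast and 100% = medium wells without yeast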
Numbers without * were called inactive; · = not tested or not shown.

SMILES	Yeast superoxide	TIM10 inh	tim23-1 inh	tim10-1 inh	NLRP3 yeast inh	tim23-1 conf
CCOc1ccccc1N1CCN(C(=S)NC(=O)C23CC4CC(CC(C4)C2)C3)CC1	99	35	51*	34	12	31
O=C(CSc1nc2ccccc2c(=O)[nH]1)Nc1ccc([N+](=O)[O-])cc1	92	-6	4	4	12	·
COc1cc2ccccc2cc1C(=O)Nc1ccc(C)cc1	106	0	59*	-4	41	64*
COc1ccc(-c2c(NC(=O)c3ccco3)oc3c(C)cccc3c2=O)cc1	97	26	51*	34	13	43*
CC(=O)Oc1ccc(N2C(=O)c3cccc4c([N+](=O)[O-])ccc(c34)C2=O)cc1	98	39	67*	29	15	57*
O=C(NOCc1ccccc1)c1coc(-c2ccccc2)n1	101	-10	60*	-29	·	36
CCCCN(C(=O)c1ccc2c(c1)OCCO2)c1c(N)n(CCCC)c(=O)[nH]c1=O	99	14	59*	27	10	57*
COC(=O)c1c(NC(C)=O)sc(C(=O)Nc2ccccc2C)c1C	80	15	-1	10	-15	·
CCN(CC)c1nc(N)nc(N(c2ccccc2)c2ccccc2)n1	103	4	57*	36	-13	50*
CCOC(=O)c1cccc(NC(=O)c2ccccc2C)c1	96	26	20	24	11	·
O=c1c(Cl)nc2cc(Cl)ccc2n1CCNc1ncc(C(F)(F)F)cc1Cl	137	-18	62*	21	24	8
COc1ccc(-c2cc(C(=O)N/N=C(\C)c3cccnc3)c3ccccc3n2)cc1	105	15	1	1	7	·
CC(C)(C)C(=O)N1CCN(c2ncnc3scc(-c4ccccc4)c23)CC1	102	26	51*	31	13	29
S=c1[nH]nc(C2CCCCC2)n1/N=C/c1ccccc1	101	23	67*	32	21	40*
CC1CN(S(=O)(=O)N2CCOCC2)CCN1S(=O)(=O)N1CCOCC1 (stereo unspecified)	86	3	10	5	14	·
CC(C)c1ccc2[nH]c(O)c(N=NC(=S)NCCc3ccccc3)c2c1	110	17	1	25	13	·
COc1ccc(OCCC(=O)OCC(=O)c2ccc[nH]2)cc1	101	-2	-5	2	9	·
O=C(CCN1C(=O)c2ccccc2S1(=O)=O)NCc1ccccc1	109	-2	7	12	7	·
C=CCOc1ccc(C2C(C(=O)c3ccco3)=C(O)C(=O)N2c2nnc(C)s2)cc1 (stereo unspecified)	110	9	-20	7	0	·
COc1cc(/C=N/NC(=O)c2ccc(N)cc2)ccc1OC(=O)c1cccc(C)c1	97	24	65*	28	13	73*
CCOC(=O)C1=C(C)N=C2SC(C(=O)OC)=CC(=O)N2C1c1cccc(OC)c1 (stereo unspecified)	113	11	20	13	15	·
Cc1cccc(N(CC(=O)NC2CCCCC2)C(=O)CCCC(=O)Nc2ccccn2)c1C	112	9	14	-3	16	·
COCCNc1c2c(nc3c(-c4ccccc4)c(C)nn13)CCCC2	102	23	50*	32	6	38
CCOc1cc2c3c(c1)C(C)CC(C)(C)N3C(=O)C2=O (stereo unspecified)	88	30	50*	27	28	55*
Clc1ccc(-c2[nH]ncc2N=Nc2ccccc2)cc1	111	38	68*	30	28	-2
SMILES	Yeast superoxide	TIM10 inh	tim23-1 inh	tim10-1 inh	NLRP3 yeast inh	tim23-1 conf
Cc1cc(C(=O)N/N=C\c2cc(C(C)(C)C)ccc2O)n[nH]1	92	21	56*	33	19	55*
OC[C@@H]1[C@@H](c2ccccc2)C(c2cccc(Cl)c2)=NN1c1ccccc1	98	5	52*	26	·	47*
CCc1noc(C)c1C(=O)NNC(=O)COc1ccccc1C	103	-3	-10	-14	3	·
O=S(=O)(CCN1CCN(c2ccccc2O)CC1)c1cc(Cl)ccc1Cl	·	26	50*	39	2	23
CC12CN3CCN(CC(C3)/C1=N\N=C1/C3CN4CCN(C3)CC1(C)C4)C2	94	7	6	9	18	·
Cc1ccc(-c2nn(-c3ccccc3)cc2NC(=O)CCl)cc1	95	29	65*	36	22	44*
COc1ccc2c(c1)-c1c(ssc1=S)C(C)(C)N2	74	31	53*	32	30	47*
CCC1CCc2sc(C(=O)NCC3CCCO3)cc2C1 (stereo unspecified)	87	7	51*	11	27	38
CCOC(=O)C1CCCCN1Cc1ccccc1C(F)(F)F (stereo unspecified)	91	6	-17	11	0	·
COc1cc2c(cc1OC)C(c1ccccc1F)OC(=O)C2 (stereo unspecified)	106	-25	-21	-18	10	·
CCC(=O)c1cn(CC(=O)Nc2ccc(C)cc2)c2ccccc12	97	-5	12	6	7	·
CC12CCC(=O)N1C(C(=O)OCC(=O)Nc1ccc(Cl)c(Cl)c1)CS2 (stereo unspecified)	94	0	19	11	14	·
COc1cc(OC)c(S(=O)(=O)NC(C)C)cc1C(=O)O	106	6	2	-3	-6	·
CC(=O)c1c(C)nc2ccc(Cl)cn12	116	4	16	7	8	·
CC(NC(=O)COC(=O)CCc1nc2ccccc2c(=O)[nH]1)c1ccccc1 (stereo unspecified)	94	-22	7	6	-2	·
CC(C)Cn1c(-c2ccccc2F)n[nH]c1=S	122	2	12	17	3	·
Cc1cccc(NC(=S)NNc2cccc(Cl)c2)c1	90	24	52*	23	12	55*
CC(c1ccccc1)n1c(-c2cccs2)nc2c(c(=O)c3ccccc3n2C)c1=O (stereo unspecified)	101	31	51*	-1	32	33
COc1ccc(-c2ccc(-c3cc(=O)oc4cc(OC)c(OC)c(OC)c34)cc2)cc1OC	93	-7	28	11	·	·
CCOc1ccccc1C(=O)NCC(=O)NCCc1ccc(S(N)(=O)=O)cc1	101	3	15	19	10	·
O=C(C1=C(O)C(=O)N(c2ncccn2)C1c1ccc(Cl)c(Cl)c1)c1ccco1 (stereo unspecified)	103	20	58*	14	5	41*
CCC(C)n1cnc2c(c1=O)c1nc3ccccc3nc1n2Cc1ccc(OC)cc1 (stereo unspecified)	86	35	53*	37	20	52*
CC1=NOC(=O)/C1=C\c1ccc(-c2ccc(Br)cc2C(=O)O)o1	96	-4	15	7	8	·
Cc1cc2c3c(c1)C(C)CC(C)(C)N3C(=O)C2=O (stereo unspecified)	89	22	53*	33	8	55*
Cc1nc2scc(C)n2c(=O)c1S(=O)(=O)Nc1ccc(OC(F)(F)F)cc1	99	7	60*	10	22	64*
Cc1cccc(C2=NN(c3ccccc3)[C@H](CO)[C@H]2c2ccc(F)cc2)c1	112	20	51*	28	·	34
S=c1[nH]nc(-c2cccc3ccccc23)n1-c1cccnc1	102	2	-5	-4	9	·
Nc1ccc(-c2cc3ccccc3oc2=O)cc1	105	-11	-2	-5	36	·
Cc1cccc(Nc2cc(C)nc3ccccc23)c1	98	-6	-5	-15	18	·

Screening data (PubChem)
